Measurements published in the supplement of paper PMC11732987, “Enantioselective OTUD7B fragment discovery through chemoproteomics screening and high-throughput optimisation” (Communications Chemistry, 2025).

Experiments:
Experiment in all cases: log2 ratio of Biotin-Ahx-Ub-VS probe labelling (fragment/DMSO); higher = less target engagement (more negative = stronger competition), active = hit call of the paper (q ≤ 0.05, log2 ratio ≤ -1)
Conditions in all cases: compound concentration: 200 uM; treatment time: 3 h
[1] = target: USP34 (UniProt Q70CQ2)
Chain of USP34 (Q70CQ2 whole entry, the tested form may be a part): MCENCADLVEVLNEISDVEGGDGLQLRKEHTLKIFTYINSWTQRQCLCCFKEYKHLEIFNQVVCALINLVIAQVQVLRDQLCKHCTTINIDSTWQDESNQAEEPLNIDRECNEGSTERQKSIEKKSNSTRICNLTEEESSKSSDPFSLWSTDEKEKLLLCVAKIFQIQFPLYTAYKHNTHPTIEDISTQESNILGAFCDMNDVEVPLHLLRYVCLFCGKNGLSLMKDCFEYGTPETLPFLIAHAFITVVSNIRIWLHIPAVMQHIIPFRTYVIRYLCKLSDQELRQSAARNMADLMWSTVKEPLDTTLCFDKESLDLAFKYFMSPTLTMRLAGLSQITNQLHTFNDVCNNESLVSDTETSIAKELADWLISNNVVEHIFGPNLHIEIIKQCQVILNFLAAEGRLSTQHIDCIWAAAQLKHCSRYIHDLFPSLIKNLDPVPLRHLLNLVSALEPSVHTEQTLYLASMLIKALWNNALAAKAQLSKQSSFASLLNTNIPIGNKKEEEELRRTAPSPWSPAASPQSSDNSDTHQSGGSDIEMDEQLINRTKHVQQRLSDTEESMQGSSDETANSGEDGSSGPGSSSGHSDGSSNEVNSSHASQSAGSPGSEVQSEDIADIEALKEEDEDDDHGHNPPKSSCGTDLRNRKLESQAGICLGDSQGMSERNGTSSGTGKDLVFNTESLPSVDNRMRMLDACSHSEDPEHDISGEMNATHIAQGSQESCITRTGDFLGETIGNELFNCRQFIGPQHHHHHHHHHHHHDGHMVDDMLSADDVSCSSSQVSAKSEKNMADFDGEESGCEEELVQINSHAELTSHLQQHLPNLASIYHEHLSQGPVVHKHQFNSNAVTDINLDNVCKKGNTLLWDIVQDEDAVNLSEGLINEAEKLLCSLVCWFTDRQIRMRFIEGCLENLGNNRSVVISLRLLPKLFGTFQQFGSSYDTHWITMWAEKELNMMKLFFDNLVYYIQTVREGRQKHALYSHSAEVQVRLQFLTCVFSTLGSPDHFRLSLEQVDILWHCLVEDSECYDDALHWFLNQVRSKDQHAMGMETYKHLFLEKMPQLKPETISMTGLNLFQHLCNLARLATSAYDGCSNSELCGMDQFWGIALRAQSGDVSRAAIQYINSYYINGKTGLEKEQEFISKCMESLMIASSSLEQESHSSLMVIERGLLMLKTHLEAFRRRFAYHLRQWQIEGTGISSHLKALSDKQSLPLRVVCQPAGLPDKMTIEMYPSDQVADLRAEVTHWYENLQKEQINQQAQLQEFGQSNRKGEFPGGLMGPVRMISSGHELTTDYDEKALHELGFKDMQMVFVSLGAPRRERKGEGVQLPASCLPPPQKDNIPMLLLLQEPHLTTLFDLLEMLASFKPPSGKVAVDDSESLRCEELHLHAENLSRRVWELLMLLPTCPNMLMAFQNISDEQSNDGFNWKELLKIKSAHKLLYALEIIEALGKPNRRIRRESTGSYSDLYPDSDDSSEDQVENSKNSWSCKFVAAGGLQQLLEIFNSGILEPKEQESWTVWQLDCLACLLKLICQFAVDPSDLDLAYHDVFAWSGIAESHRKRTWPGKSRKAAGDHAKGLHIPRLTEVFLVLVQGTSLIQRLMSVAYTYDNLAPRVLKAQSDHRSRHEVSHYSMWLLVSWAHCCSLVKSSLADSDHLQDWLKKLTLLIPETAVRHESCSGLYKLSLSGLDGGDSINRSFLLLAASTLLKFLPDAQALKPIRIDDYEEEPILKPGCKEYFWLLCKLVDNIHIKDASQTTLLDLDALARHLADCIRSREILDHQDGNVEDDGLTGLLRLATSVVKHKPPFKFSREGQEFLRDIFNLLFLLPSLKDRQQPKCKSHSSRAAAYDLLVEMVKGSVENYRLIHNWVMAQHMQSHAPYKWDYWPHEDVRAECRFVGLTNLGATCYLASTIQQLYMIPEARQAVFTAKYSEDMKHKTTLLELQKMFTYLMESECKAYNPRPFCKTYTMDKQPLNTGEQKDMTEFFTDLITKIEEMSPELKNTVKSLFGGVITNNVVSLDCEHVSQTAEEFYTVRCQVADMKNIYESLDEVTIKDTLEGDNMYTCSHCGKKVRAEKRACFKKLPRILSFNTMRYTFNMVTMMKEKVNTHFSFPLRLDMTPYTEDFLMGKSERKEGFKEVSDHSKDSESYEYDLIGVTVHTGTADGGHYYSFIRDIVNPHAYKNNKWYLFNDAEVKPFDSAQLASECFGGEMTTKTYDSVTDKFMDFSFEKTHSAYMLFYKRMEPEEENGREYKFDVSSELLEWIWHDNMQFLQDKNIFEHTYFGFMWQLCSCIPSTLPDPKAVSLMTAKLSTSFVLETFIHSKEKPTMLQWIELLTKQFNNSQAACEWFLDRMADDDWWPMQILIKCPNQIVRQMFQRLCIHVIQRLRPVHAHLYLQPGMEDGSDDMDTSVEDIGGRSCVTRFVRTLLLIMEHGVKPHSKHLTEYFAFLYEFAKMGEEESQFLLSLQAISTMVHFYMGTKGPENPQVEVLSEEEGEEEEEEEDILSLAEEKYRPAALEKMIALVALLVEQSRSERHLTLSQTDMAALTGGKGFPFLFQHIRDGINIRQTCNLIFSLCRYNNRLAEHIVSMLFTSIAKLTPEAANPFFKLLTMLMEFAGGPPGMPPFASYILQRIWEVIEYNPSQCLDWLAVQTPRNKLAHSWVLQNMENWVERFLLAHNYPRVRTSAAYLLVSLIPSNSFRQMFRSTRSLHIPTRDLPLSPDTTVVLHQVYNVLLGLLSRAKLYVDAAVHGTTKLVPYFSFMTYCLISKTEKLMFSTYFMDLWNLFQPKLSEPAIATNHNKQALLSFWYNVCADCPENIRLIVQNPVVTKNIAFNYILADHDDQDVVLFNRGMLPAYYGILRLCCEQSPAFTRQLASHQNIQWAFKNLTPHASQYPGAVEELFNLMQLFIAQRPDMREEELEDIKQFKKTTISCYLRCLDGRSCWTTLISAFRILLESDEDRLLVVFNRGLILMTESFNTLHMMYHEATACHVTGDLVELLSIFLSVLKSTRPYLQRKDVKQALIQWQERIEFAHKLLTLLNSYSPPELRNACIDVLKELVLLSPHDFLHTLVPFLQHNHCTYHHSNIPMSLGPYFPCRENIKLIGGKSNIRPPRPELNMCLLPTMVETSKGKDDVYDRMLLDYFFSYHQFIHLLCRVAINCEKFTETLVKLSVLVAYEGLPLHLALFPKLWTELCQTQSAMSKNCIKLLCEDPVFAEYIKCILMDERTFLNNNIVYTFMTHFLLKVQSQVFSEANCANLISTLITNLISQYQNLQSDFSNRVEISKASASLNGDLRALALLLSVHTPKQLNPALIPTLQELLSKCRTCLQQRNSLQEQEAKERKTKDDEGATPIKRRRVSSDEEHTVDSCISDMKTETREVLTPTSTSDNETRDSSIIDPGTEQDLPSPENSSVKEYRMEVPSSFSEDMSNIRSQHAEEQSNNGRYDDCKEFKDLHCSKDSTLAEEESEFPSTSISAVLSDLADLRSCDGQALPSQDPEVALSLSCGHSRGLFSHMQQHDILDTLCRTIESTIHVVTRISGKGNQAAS
Procedure, shortened: (§1)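 Average log2 ratios of fragment over vehicle were obtained by unpaired t-test from global-median-normalised Spectronaut label-free quantities. Proteins with ≥2 unique peptides were included. HEK293T lysate (495 µg per sample) was treated in triplicate with fragment at 200 µM or vehicle for 3 h, then with Biotin-Ahx-Ub-VS at 0.5 µM final for 1 h, and labelled DUBs were NeutrAvidin-enriched and run by diaPASEF LC-MS/MS.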

[2] = target: T1, USP36 (UniProt Q9P275)
T1 sequence (whole entry): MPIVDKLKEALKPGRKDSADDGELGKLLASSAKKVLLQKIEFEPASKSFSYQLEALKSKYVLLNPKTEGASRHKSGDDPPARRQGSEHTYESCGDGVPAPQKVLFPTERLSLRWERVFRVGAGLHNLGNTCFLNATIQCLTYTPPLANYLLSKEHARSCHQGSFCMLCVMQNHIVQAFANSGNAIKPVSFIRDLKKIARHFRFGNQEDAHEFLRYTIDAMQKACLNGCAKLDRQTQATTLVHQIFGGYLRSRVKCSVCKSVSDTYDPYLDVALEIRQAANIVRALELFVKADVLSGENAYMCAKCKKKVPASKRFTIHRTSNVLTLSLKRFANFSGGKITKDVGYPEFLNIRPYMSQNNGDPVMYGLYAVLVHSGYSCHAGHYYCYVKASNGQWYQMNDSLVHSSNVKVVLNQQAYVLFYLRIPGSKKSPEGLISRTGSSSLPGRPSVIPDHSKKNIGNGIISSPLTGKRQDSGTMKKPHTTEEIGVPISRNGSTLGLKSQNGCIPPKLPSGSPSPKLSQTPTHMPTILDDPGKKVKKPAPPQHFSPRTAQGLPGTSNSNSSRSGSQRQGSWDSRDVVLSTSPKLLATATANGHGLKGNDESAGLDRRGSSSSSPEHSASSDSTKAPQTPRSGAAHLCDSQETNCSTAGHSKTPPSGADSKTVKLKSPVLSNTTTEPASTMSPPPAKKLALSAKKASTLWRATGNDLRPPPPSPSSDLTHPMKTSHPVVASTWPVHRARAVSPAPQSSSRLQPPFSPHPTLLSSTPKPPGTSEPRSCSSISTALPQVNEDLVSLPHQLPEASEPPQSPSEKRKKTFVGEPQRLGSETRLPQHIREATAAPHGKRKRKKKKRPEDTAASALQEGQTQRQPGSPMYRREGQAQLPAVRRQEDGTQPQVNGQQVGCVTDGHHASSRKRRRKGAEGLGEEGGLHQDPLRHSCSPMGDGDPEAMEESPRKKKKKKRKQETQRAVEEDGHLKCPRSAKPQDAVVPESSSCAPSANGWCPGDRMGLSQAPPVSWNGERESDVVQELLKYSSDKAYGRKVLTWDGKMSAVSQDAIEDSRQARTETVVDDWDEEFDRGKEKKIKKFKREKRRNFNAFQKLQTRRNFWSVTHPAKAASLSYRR
Procedure, shortened: as §1

[3] = target: T2, USP38 (UniProt Q8NB14)
T2 sequence (whole entry): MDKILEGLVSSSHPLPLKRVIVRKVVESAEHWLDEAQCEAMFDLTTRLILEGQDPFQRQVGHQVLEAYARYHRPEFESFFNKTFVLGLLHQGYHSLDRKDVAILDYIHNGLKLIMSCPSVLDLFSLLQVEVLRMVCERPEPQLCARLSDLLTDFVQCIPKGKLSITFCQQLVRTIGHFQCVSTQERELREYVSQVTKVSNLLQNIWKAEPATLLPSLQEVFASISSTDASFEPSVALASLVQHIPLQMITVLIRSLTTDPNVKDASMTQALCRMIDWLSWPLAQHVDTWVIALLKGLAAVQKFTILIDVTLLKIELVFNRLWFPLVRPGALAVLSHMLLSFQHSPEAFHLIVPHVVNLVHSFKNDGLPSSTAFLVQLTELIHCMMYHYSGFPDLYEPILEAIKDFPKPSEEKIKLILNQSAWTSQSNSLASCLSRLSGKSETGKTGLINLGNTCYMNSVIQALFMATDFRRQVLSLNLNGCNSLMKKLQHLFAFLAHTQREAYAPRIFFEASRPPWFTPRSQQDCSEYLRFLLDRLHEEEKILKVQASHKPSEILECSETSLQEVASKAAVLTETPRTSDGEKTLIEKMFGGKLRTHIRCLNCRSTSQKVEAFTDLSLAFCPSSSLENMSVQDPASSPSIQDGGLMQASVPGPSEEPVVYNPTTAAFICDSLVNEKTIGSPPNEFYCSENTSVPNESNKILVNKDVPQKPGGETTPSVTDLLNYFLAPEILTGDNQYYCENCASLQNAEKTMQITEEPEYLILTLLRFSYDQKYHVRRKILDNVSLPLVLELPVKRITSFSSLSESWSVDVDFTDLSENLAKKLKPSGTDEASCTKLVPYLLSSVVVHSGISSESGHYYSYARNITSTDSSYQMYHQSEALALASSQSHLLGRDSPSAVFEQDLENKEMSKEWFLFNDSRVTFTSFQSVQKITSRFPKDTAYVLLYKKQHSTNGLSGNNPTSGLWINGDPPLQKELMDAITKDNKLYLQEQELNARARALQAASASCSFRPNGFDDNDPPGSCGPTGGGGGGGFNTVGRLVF
Procedure, shortened: as §1

[4] = target: T3, USP39 (UniProt Q53GS9)
T3 sequence (whole entry): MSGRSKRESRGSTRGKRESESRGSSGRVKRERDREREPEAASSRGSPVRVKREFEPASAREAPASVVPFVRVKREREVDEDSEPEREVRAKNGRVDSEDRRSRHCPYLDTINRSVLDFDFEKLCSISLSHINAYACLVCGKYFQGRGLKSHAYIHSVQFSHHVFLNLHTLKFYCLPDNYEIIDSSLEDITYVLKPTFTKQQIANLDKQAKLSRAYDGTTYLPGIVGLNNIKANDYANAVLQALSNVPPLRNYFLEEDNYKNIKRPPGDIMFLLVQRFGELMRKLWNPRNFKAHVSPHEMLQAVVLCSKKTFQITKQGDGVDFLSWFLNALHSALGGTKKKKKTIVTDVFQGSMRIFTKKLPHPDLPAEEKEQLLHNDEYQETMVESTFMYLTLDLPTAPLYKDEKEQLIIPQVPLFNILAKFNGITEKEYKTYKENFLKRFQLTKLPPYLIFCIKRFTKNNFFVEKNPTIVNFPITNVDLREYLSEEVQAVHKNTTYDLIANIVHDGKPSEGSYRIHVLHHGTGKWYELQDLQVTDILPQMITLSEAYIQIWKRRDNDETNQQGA
Procedure, shortened: as §1

[5] = target: T4, USP4 (UniProt Q13107)
T4 sequence (whole entry): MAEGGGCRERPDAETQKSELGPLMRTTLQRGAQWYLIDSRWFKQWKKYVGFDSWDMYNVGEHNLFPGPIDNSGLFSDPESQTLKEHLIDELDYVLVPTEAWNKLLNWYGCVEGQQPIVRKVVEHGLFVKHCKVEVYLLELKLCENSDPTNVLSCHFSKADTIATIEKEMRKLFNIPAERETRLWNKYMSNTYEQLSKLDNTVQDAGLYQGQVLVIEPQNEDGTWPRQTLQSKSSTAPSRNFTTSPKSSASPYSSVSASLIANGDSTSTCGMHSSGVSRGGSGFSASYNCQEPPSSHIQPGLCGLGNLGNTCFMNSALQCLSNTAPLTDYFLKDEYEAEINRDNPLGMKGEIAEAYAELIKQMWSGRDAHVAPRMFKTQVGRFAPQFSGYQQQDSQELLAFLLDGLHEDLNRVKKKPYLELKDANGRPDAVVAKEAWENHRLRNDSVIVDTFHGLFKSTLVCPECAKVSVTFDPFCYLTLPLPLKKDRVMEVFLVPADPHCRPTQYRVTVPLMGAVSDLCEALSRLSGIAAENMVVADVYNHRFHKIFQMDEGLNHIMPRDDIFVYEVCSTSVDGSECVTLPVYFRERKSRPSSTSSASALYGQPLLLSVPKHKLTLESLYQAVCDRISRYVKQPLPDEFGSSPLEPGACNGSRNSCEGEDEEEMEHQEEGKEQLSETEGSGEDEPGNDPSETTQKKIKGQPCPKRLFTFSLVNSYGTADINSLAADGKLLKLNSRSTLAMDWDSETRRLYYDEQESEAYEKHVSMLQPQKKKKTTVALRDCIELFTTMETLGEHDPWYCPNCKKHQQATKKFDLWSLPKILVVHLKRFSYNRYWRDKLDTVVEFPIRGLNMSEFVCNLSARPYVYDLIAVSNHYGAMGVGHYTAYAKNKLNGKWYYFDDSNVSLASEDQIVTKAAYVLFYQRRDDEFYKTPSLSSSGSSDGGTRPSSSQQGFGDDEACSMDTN
Procedure, shortened: as §1

Measured: log2 ratio of Biotin-Ahx-Ub-VS probe labelling

O=C(CCl)Nc1cc(Cl)ccc1C(=O)O
inactive: [1] 0.243 | [2] 0.209 | [3] 0.105 | [4] 0.562 | [5] 0.12
